Test results published in PubChem BioAssay (NCATS).
Inconclusive results are not listed. Calls of active or inactive are those of the source. Calls follow the shape of the dose curve; as a rule, active = well fitted curve in the direction sought with a large enough effect; inconclusive = small, poorly fitted or top-dose-only effect, or another doubt; inactive = no such curve, though single readings can be large; an effect the other way counts as inactive or inconclusive.

Key:
[1] = qHTS for compounds that reverse cellular toxicity of Amyloid beta (A-beta) peptide in yeast: LOPAC Validation Assay (AID 720559)
Summary of the method: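 Yeast expressing toxic A-beta grown with pinned compounds at 30 C for 48 hr. Growth measured as absorbance at 600 nm; data normalized to DMSO and to an equimolar FeCl3/clioquinol mixture as positive control.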

[2] = qHTS for Activators of Parkin Expression: LOPAC Validation Assay (NLuc Reporter) (AID 720572)
Summary of the method: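 Parkin promoter-driven FLuc/NLuc neuronal reporter cells; 24 h plating, 7-pt dose response, 24 h at 37 C/5% CO2; FLuc then NanoLuc reagent, 10 min each, luminescence; DMSO/positive control normalized.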

[3] = qHTS for Activators of Parkin Expression: LOPAC Validation Assay (FLuc Reporter) (AID 720573)
Summary of the method: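 Neuronal cell line stably expressing FLuc/NLuc coincidence reporter under the Parkin promoter, 1,500 cells/well, dosed 24 h after seeding in 7-point series for 24 h at 37 C. FLuc luminescence read; normalized to DMSO and positive control (100%).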

[4] = biological target: Hexokinase-4 (Homo sapiens) + Glucokinase regulatory protein (Homo sapiens) (UniProt P35557+Q14397); test: qHTS assay for inhibitors of recombinant human GCK-GKRP interaction: Diaphorase-coupled assay (AID 743205)
Hexokinase-4 (Homo sapiens) + Glucokinase regulatory protein (Homo sapiens), sequence (P35557 whole entry, looked up): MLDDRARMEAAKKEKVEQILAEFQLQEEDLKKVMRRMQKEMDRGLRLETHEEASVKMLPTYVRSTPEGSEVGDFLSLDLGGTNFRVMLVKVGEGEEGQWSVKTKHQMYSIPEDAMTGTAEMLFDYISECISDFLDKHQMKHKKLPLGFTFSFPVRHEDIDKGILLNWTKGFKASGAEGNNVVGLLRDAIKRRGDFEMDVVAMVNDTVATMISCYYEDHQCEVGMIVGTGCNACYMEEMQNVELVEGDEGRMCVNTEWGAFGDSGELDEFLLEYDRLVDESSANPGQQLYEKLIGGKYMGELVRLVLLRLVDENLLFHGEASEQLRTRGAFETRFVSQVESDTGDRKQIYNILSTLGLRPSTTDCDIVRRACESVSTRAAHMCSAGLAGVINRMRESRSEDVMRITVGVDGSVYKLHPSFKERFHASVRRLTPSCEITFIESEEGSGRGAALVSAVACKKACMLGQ
Hexokinase-4 (Homo sapiens) + Glucokinase regulatory protein (Homo sapiens), sequence (Q14397 whole entry, looked up): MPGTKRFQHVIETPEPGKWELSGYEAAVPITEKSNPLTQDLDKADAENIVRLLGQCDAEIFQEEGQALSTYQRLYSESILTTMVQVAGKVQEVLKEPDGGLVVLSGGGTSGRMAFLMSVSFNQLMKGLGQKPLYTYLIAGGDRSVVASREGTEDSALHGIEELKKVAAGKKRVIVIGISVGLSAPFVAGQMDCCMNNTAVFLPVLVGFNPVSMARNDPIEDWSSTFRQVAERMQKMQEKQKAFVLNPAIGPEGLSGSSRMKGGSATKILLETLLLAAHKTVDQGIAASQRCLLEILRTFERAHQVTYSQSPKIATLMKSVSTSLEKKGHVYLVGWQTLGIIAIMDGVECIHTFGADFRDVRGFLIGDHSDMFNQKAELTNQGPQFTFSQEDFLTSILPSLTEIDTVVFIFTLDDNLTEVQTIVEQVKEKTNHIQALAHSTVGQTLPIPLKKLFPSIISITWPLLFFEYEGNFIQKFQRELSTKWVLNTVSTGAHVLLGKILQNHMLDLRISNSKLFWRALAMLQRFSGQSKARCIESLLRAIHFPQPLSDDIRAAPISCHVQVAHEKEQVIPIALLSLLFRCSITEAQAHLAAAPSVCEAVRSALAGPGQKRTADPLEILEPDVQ
Summary of the method: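 Compounds pre-incubated 20 min with substrate, then 10 nM GST-GCK with 10 nM FLAG-GKRP added. GCK activity coupled via G6PDH and diaphorase to resorufin (5 mM glucose, 0.4 mM ATP, 0.15 mM NADP+, pH 7.6), read kinetically over 30 minutes at Ex 525/Em 590 nm.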

Measured: Potency

O=C1Nc2ccc(I)cc2/C1=C/c1cc(Br)c(O)c(Br)c1
inactive: all assays above

Nc1ncnc2c1ncn2C1CCCO1 (stereo not drawn)
inactive: all assays above

CN1CCc2cc(Cl)c(O)cc2[C@@H](c2ccccc2)C1
inactive: all assays above

CC(C)(CO)Cc1cc(C(C)(C)C)c(O)c(C(C)(C)C)c1
inactive: all assays above

O=C(O)CCC(=O)N1CCCC1C(=O)O (stereo not drawn)
inactive: all assays above

CC(=O)O[C@H]1Cc2ccccc2N(C(N)=O)c2ccccc21
inactive: all assays above

Nc1ncnc2c1c(-c1ccc(Oc3ccccc3)cc1)cn2C1CCCC1
inactive: all assays above

NC(N)=NC(N)=Nc1ccccc1
inactive: all assays above

CCCN(CCc1ccccc1)C1CCc2c(O)cccc2C1 (stereo not drawn)
inactive: all assays above

N[C@@H](Cc1c[nH]c2ccccc12)C(=O)O
inactive: all assays above

Nn1nnc2ccccc21
inactive: all assays above

Nc1ncnc2c1nc(Sc1ccc(Cl)cc1)n2[C@H]1OC2COP(=O)(O)O[C@@H]2C1O (stereo partly drawn)
inactive: all assays above

O=C(O)C1CCNCC1
inactive: all assays above

CNc1ncnc2c1ncn2[C@H]1C[C@H](OP(=O)(O)O)[C@@H](COP(=O)(O)O)O1
inactive: all assays above

N[C@@H](Cc1ccc(O)c(I)c1)C(=O)O
inactive: all assays above

CNCCNS(=O)(=O)c1cccc2cnccc12
inactive: all assays above

COc1ccccc1N1CCN(CCCCN2C(=O)c3ccccc3C2=O)CC1
inactive: all assays above

S=C(S)N1CCCC1
inactive: [2] | [3] | [4]

O=c1[nH]c2cc(Cl)ccc2c(O)c1-c1ccc(Oc2ccccc2)cc1
inactive: all assays above

C#CCn1c(=O)c2c(ncn2C)n(C)c1=O
inactive: [1] | [3] | [4]

CCCCOC(=O)NS(=O)(=O)c1sc(CC(C)C)cc1-c1ccc(Cn2c(CC)nc3c(C)cc(C)nc32)cc1
inactive: [1] | [3] | [4]

CCCCS(=N)(=O)CC[C@H](N)C(=O)O (stereo partly drawn)
inactive: [1] | [3] | [4]

Cc1nc(N=Nc2cc(S(=O)(=O)O)c3cc([N+](=O)[O-])cc(S(=O)(=O)O)c3c2)c(COP(=O)(O)O)c(C=O)c1O
inactive: all assays above

Cc1ccccc1/C=C/C1=NCCN1
inactive: all assays above

C[C@H](O)C(=O)C1=Nc2c(nc(N)[nH]c2=O)NC1
inactive: all assays above

Cc1nc2c(OCc3ccccc3)cccn2c1CC#N
inactive: all assays above

C=C1C[C@@]23CC[C@H]4[C@@](C)(CCC[C@@]4(C)C(=O)OC4OC(CO)C(O)C(O)C4O)[C@@H]2CC[C@]1(OC1OC(CO)C(O)C(O)C1OC1OC(CO)C(O)C(O)C1O)C3 (stereo partly drawn)
inactive: [2] | [3] | [4]
